From ChEMBL document CHEMBL3988442, “University of Dundee, Small-Polar-MMV Screening Library” (2021)
The whole screen tested about 48,000 compounds, of which about 13,000 (27%) showed an effect of 50% or more. Some of the results follow.

system: Wolbachia pipientis; assay: Anti-Wolbachia Cell-Based Screen; assay type: functional; set-up: scale not given: in the data most compounds retested in dose-response had high values; conditions: 5 µM

SMILES | Percent Effect [%]
Cc1cc(-c2cccc3c2CCNC3)cnc1-n1cnnc1 | 3.521
CCc1c(C)nc2cc(C3CCN(Cc4cccc(F)c4)C3)nn2c1O (stereo not drawn) | 98.22
CCN(C)S(=O)(=O)N(CC)Cc1cccc(-c2ccncc2)c1 | 31.71
COc1ccc(NC(=O)N2CCC3(CC2)NC(=O)CC3C(=O)O)c(C)c1 (stereo not drawn) | 2.707
CNC(=O)CCNC(=O)c1ccccc1N1CCOCC1 | -6.711
CC(=O)N1CCCC1C(=O)NCCOc1c(C)cccc1C (stereo not drawn) | 70.88
COC(C)c1nc(CN2CCCNCC2)cs1 (stereo not drawn) | 4.679
CCN1CC(C(=O)NC(C)(C)CNC(=O)OC(C)(C)C)CC1=O (stereo not drawn) | -0.2967
COc1ccc(C)c2c1N(C(=O)c1cnc(C)s1)CCC2 | 46.61
COc1c(C2CCCN2C(=O)c2ccc(Cl)o2)c(C)nn1C (stereo not drawn) | 6.578
CC(C)NC[C@@]1(COc2ccccc2)C[C@@H](O)[C@@H](O)C1.Cl | 3.998
CC(C)N1CCCC(C(=O)N(C)CCCc2cnn(C)c2)C1 (stereo not drawn) | -3.497
CC(CNC(=O)OC(C)(C)C)N(C)C(=O)COc1ccccc1C#N (stereo not drawn) | 101.4
COc1ccsc1C(=O)N1CCCN(Cc2cscn2)CC1 | 127
c1ccc(Cc2noc(-c3ccc(NCC4CCCOC4)nc3)n2)cc1 (stereo not drawn) | 130.1
CCc1nc(CNc2ccc(C(=O)N3CCSCC3)cc2C)no1 | 92.2
CCCc1nc(C)c(C(=O)NC2CCN(C3CC3)C2)s1 (stereo not drawn) | 4.49
CCc1nnc2n1CCN(Cc1csc(-c3ccccc3F)n1)C2 | -7.505
CCn1nc(C)c(CNC(=O)c2cn(CC3CCCO3)nn2)c1C (stereo not drawn) | 113.5
O=C(NCCOCCO)c1cnc(-c2ccccc2)nc1O | -4.282
O=C(c1cccnc1O)N(Cc1ccsc1)CC1CCCO1 (stereo not drawn) | -13.31
Cc1cccc(N2CCN(Cc3nc(CC4CC4)no3)CC2)n1 | -32.1
COCCNC(=O)NCc1cc(-c2ccncc2)n(C2CCCC2)n1 | 117.5
c1cnn(CC2CN(c3ncnc4sccc34)CCO2)c1 (stereo not drawn) | -13.3
CC1(C)CN(C(=O)CCc2nc(-c3ccncc3)no2)CCO1 | 17.48
O=C(NCc1ccccc1CO)Nc1ccc2c(c1)CCO2 | 11.78
Cc1ccc(C(CNC(=O)Cc2nc3ncccn3n2)N(C)C)cc1 (stereo not drawn) | -10.58

SMILES | Percent Effect [%]
Cc1noc([C@]23COC[C@H]2CN(S(=O)(=O)N(C)C)C3)n1 | -12.17
Cc1ccccc1-c1cncc(C2CCN(C)CC2)n1 | -14.26
CN(C)C(=O)N1C[C@@H]2CCCO[C@@H]2[C@H](N(C)Cc2ccco2)C1.O=C(O)C(F)(F)F | -2.152
Cn1c(=O)n(C)c2nc(Cl)c(CC(=O)c3ccc(F)cc3)n2c1=O | 131.2
CCS(=O)(=O)N1Cc2ncn(CC3CC3)c2C(COCC2CC2)C1.O=C(O)C(F)(F)F (stereo not drawn) | 98
COCCN1CC[C@]2(CN(C(=O)c3ccc[nH]3)C[C@H]2C)C1=O | 91.74
Cc1nc(CN2C(=O)C[C@@H]3[C@@H]2CCN3S(=O)(=O)C2CC2)cs1 | 97.85
Cc1ccc(-c2nc(CN3CCc4nn(C)c(=O)cc4C3)no2)cc1 | -3.521
CCCNC(=O)CSc1nnc2[nH]c(=O)c3c(n12)CCCC3 | 1.807
CN(Cc1ccncc1)C1CC2(CCN(c3ncccn3)CC2)C1.O=C(O)C(F)(F)F.O=C(O)C(F)(F)F.O=C(O)C(F)(F)F | -4.65
O=C(O)C(F)(F)F.O=C(O)C(F)(F)F.O=C(c1ccc(F)cc1)N1CCN2C[C@H](Oc3cccnc3)C[C@H]2C1 | -2.866
CCCOc1ccc(CNC2CCCc3c2cnn3CC)cc1OC (stereo not drawn) | 1.181
Cc1cc(CN(C)CC2CCCCC2)no1 | -1.2
CN1CCO[C@@H]2CN(C(=O)NCc3ccccc3)CC[C@@H]2C1.O=C(O)C(F)(F)F | 100.3
CN(C)C[C@@H]1CN(C(=O)c2cc(-c3ccccc3)n[nH]2)C[C@@H]1CO | 104.8
CCCS(=O)(=O)N1CCC2(CC1)CC(=O)N(CCCc1ccccc1)C2 | 8.339
CCOCc1ccccc1NC(=O)NC1CCN(c2ncccn2)CC1 | 3.518
COC(=O)N1CCC2(CC1)CC(c1ccccc1)CN(C)C2 (stereo not drawn) | -13.78
CCc1nc(Cn2c(=O)n(C)c3ccccc32)no1 | -3.957
CN(c1ncccc1CNC(=O)c1cscn1)C1CCCCC1 | -0.9499
CC(C)N1CCOCC2(CCCN(C(=O)c3cncn3C)C2)C1.O=C(O)C(F)(F)F (stereo not drawn) | -5.769
Cc1ncc2c(n1)CN(Cc1nc3ccccc3o1)CC2 | 10.13
CN(C(=O)Cc1coc(-c2ccccc2)n1)C1(C#N)CCC1 | 4.147
Cc1cnccc1N1CCCN(C(=O)CCCn2ccnc2C)CC1 | -4.474
COc1ccc(C2(C(=O)N3CC[C@@]4(O)CCNC[C@H]4C3)CCCC2)cc1 | -11.98
CCNc1cc2c(nn1)CCN(C(=O)C1Cc3ccccc3S1)C2 (stereo not drawn) | -4.507
